Results published in paper PMC5540273 (PLoS ONE, 2017).

What follows are molecules tested on WNK3. Details: concentration: 1 μM,replicates: in singlicate; n = 1.
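Also: KINOMEscan kinase panel screen.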

Compared with `CC(C(=O)NC1CCN(c2ccnc(Nc3ccc(F)cc3)n2)C1)c1ccc(Cl)cc1` (stereo not drawn) [GSK1379713], `COc1ccc(Nc2nccc(N3CCC(NC(=O)c4cccc(C#N)c4)C3)n2)cc1` (stereo not drawn) [GSK1379730] is lower in “%Inh” value: 73% for the first, 18% for the second.

Compared with `CNC(=O)c1ccccc1Nc1nc(Nc2cccc(CS(C)(=O)=O)c2)ncc1C.O=CO` [GSK1520489], `CN(c1cccc(CNc2nc(Nc3ccc4c(c3)CC(=O)N4)ncc2C(F)(F)F)c1)S(C)(=O)=O` is lower in “%Inh” value: 65% for the first, 0% for the second.

First: CN1CCN(CCNc2nc3cc(Oc4ccc(NC(=O)Nc5cc(C(F)(F)F)ccc5F)cc4)ccc3[nH]2)CC1.Cl.Cl [GW768504]
Second: CC(C)S(=O)(=O)N1CCN(Cc2ccc3c(c2)nc(NC(=O)c2ccsc2)n3C[C@H](O)c2ccccc2)CC1 [GW635815]
The “%Inh” value of the first is lower: 0% for the first, 18% for the second.

First: COc1cc(Nc2nccc(N3CCC(NC(=O)c4cccc(C#N)c4)C3)n2)cc(OC)c1OC (stereo not drawn) [GSK1379751]
Second: O=C(NCC1CC1)c1ccc(-c2cc(C(=O)NC3CC3)ccc2F)cc1 [GW810445]
The “%Inh” value of the first is higher: 37% for the first, 11% for the second.

Going from `CSc1nccc(-c2c(-c3ccc(F)cc3)ncn2CCCN2CCOCC2)n1.Cl` [SB-217146] to `Cc1cccc(-c2nc(Nc3ccncc3)c3sccc3n2)n1` [GW869641], the “%Inh” value rises from 0% to 21%.

Compared with `Cl.Cl.NC[C@H](CC1CCCCC1)NC(=O)c1ccc(-c2ccnc3[nH]ccc23)s1` [GSK1581428], `CCNCC(Cc1ccccc1)NC(=O)c1cc(Br)c(-c2ccnc3[nH]ccc23)s1.Cl.Cl` (stereo not drawn) [GSK1383280] is higher in “%Inh” value: 0% for the first, 9% for the second.
